The text below walks through data of ChEMBL document CHEMBL1961873, “Compounds: GSK PKIS; Assays: Nanosyn kinase panel” (2012).

Molecules are shown by their SMILES.

Test [1] addresses Tyrosine-protein kinase CSK (Homo sapiens) (UniProt P41240). Particulars: at 1 µM.
The target in test [2] is T1, Discoidin domain-containing receptor 2 (Homo sapiens) (UniProt Q16832).
T1 sequence (whole entry): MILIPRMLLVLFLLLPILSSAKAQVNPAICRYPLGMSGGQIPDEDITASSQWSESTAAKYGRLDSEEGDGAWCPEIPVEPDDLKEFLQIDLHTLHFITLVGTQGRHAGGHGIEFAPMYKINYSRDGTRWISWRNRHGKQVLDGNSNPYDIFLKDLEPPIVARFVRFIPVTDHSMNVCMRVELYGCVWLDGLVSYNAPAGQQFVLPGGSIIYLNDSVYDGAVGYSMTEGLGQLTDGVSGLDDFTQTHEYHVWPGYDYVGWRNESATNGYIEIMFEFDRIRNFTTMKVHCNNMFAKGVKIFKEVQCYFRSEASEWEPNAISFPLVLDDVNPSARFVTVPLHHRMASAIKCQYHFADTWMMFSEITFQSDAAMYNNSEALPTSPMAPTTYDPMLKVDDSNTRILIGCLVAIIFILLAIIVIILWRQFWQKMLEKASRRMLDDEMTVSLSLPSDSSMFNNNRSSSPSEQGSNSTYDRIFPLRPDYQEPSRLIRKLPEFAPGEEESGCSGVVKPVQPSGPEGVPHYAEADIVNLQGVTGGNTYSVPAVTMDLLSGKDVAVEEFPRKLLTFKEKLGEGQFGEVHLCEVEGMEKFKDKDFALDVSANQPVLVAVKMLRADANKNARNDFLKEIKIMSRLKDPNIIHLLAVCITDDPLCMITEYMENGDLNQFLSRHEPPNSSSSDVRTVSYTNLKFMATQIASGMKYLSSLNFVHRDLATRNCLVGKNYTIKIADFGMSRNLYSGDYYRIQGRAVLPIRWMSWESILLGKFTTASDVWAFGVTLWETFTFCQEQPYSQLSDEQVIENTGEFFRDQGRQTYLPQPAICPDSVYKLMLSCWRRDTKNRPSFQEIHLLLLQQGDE
Particulars: at 0.1 µM.

The target in test [3] is T1, Discoidin domain-containing receptor 2 (Homo sapiens). Conditions: at 1 µM.
Test [4] has as its target Epidermal growth factor receptor (Homo sapiens) (UniProt P00533). Conditions: at 0.1 µM.
Test [5] shares this target. Particulars: at 1 µM.
Test [6] deals with Epidermal growth factor receptor (Homo sapiens), P00533 [L858R]. Conditions: at 0.1 µM.
The test system is the same in test [7]. Conditions: at 1 µM.
Test [8] relates to Epidermal growth factor receptor (Homo sapiens), P00533 [L861Q]. Conditions: at 0.1 µM.
Test [9] shares this test system. Conditions: at 1 µM.
The test system of test [10] is Epidermal growth factor receptor (Homo sapiens), P00533 [T790M]. Particulars: at 0.1 µM.
Sequence of Epidermal growth factor receptor (Homo sapiens), P00533 [T790M] (P00533 whole entry T790M): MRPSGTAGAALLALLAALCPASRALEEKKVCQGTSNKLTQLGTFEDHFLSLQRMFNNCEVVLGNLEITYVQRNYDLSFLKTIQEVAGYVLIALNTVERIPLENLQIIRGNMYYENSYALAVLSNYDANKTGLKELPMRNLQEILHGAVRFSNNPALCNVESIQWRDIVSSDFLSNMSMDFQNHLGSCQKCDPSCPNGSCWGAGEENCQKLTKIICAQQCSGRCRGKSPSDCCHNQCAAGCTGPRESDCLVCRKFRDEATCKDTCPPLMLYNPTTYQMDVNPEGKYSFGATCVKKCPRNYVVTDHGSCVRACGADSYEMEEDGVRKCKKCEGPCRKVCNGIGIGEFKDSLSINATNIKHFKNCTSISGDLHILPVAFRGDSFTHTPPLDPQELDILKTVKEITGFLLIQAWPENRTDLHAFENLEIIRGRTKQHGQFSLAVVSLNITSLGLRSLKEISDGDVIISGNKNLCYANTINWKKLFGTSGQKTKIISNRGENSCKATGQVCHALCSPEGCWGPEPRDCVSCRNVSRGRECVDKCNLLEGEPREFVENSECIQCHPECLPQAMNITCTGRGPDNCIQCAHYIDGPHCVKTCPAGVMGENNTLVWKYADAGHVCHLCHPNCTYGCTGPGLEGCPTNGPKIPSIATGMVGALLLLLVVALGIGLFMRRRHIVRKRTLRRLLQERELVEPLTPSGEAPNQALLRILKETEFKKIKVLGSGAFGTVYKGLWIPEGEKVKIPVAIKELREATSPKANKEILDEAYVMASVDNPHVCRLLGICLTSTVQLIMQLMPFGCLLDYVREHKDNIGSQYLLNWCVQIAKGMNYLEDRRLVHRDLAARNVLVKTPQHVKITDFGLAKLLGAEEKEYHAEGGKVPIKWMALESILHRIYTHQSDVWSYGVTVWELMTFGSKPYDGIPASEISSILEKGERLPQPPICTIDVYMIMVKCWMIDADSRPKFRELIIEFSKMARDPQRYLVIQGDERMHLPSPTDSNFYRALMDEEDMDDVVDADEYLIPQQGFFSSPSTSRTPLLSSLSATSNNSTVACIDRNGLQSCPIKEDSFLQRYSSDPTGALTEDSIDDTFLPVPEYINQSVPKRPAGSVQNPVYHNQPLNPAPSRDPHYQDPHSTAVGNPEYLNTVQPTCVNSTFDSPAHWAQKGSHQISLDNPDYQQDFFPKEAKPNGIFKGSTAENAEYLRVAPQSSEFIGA

Sequence of Epidermal growth factor receptor (Homo sapiens), P00533 [L861Q] (P00533 whole entry L861Q): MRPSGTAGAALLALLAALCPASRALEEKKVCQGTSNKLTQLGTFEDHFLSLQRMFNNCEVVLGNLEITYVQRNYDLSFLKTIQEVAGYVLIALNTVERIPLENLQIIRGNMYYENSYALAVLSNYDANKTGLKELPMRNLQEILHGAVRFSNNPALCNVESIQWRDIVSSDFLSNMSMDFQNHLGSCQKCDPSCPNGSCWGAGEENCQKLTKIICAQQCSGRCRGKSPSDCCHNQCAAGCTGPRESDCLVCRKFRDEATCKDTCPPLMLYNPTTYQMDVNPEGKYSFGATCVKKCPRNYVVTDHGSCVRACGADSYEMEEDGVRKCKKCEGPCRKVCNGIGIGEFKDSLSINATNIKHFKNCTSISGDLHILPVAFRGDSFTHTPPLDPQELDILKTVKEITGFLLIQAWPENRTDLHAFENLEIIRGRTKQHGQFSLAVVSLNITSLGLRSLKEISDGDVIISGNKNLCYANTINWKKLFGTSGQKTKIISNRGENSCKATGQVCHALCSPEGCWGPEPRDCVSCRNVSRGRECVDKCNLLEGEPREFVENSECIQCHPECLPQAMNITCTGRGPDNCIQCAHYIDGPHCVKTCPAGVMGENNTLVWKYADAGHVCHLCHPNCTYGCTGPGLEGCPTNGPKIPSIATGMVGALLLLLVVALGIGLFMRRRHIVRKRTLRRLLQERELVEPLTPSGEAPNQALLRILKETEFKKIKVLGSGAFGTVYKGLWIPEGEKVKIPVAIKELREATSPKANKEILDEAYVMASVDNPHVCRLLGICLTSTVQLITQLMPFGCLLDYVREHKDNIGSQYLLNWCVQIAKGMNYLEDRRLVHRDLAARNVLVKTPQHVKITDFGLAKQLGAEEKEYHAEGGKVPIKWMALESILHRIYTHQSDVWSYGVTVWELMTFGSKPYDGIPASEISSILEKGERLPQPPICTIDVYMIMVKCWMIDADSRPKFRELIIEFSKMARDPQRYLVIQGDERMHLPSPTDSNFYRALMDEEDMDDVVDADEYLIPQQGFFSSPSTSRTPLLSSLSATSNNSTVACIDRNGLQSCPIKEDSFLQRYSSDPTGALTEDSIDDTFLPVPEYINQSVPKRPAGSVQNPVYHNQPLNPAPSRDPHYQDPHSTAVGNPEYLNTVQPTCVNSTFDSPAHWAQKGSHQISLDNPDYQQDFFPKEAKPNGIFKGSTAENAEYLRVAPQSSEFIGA
Sequence of Epidermal growth factor receptor (Homo sapiens), P00533 [L858R] (P00533 whole entry L858R): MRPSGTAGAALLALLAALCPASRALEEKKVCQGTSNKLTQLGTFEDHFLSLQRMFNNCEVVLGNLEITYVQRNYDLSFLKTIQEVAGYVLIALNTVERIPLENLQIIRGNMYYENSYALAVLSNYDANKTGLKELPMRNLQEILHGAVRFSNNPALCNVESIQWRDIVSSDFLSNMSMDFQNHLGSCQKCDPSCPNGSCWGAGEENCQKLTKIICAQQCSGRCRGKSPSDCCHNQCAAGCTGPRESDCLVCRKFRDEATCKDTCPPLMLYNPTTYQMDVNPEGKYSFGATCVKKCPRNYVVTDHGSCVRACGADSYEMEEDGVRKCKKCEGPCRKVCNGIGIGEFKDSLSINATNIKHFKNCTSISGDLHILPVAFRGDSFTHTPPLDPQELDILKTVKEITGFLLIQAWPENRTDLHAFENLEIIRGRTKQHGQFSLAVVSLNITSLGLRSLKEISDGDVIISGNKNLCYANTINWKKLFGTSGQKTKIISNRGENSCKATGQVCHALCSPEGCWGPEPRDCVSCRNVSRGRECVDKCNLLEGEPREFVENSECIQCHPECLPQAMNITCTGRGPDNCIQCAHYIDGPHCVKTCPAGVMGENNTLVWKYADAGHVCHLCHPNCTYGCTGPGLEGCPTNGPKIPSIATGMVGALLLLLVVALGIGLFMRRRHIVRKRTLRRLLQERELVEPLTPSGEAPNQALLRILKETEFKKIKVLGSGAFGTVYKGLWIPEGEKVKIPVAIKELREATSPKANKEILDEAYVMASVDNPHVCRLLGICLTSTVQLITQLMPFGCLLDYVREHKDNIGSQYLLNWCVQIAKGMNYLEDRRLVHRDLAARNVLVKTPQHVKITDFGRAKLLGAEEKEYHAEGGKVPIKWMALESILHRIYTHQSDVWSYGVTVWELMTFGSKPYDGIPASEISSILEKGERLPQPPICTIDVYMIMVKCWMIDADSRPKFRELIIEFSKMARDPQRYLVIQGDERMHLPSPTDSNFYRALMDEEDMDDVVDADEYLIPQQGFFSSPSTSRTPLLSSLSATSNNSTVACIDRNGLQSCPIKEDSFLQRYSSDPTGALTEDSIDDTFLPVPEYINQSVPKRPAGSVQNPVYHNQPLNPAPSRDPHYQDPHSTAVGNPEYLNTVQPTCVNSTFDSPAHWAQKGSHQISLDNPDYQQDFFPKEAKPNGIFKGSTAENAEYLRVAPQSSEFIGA
Sequence of Epidermal growth factor receptor (Homo sapiens) (P00533 whole entry): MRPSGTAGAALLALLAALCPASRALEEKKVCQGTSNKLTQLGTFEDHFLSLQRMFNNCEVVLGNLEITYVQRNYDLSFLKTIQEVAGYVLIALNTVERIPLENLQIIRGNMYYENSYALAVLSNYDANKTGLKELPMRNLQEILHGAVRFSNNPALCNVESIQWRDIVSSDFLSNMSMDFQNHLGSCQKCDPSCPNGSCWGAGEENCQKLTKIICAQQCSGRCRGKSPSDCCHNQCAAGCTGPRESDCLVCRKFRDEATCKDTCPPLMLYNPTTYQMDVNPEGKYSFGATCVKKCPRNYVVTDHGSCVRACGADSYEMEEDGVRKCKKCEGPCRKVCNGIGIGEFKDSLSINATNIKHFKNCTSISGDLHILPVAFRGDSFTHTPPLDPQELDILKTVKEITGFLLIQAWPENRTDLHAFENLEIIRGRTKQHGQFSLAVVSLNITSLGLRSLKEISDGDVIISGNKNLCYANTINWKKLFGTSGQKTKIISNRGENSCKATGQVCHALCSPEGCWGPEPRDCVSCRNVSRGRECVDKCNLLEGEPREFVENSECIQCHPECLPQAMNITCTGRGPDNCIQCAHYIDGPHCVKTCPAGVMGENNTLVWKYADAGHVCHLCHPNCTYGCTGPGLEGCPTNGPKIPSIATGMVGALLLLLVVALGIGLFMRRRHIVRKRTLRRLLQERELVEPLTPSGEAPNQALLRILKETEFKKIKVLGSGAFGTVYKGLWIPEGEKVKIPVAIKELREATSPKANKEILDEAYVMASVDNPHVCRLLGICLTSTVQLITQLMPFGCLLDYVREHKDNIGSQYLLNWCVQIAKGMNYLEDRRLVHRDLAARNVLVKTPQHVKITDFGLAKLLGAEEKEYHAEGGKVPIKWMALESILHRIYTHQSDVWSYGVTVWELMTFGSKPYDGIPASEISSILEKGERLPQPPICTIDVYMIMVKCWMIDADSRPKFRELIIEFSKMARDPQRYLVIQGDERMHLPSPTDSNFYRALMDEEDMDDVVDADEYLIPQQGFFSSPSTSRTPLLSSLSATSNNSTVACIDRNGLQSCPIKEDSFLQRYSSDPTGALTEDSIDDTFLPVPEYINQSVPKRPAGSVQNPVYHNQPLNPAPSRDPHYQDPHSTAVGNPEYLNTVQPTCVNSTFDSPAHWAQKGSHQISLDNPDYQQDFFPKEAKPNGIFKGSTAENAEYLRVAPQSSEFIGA

With `NCc1ccc(-n2c(-c3nonc3N)nc3cnccc32)cc1`, the inhibition in test [1] was 1.46%; in [2] it was 2.78%; in [3], 3.01%; in test [4], 1.73%; in test [5] it was 1.72%; in test [6] it was 3.13%. In addition, the inhibition in test [7] came to 1.55%; in test [8], 2.5%; in test [9], 2.02%; in test [10], 3.36%.
For `Fc1ccc(-c2c(-c3ccncc3)nc3n2CCS3)cc1`, the inhibition was 5.05% in test [1]; 0.56% in test [2]; -0.39% in test [3]; -4.84% in [4]; -0.06% in test [5]; 3.61% in test [6]. The inhibition in [7] came out at 22.2%; in test [8], 1.81%; in test [9], 1.46%; in [10], 1.14%.
`COc1ccc2cc(-c3c(-c4ccncc4)nc(-c4ccc(S(C)(=O)=O)cc4C)n3C)ccc2c1`: the inhibition was 7.9% in test [1]; -1.21% in test [2]; -5.12% in [3]; 0.26% in test [4]; 6.12% in [5]; 1.94% in test [6]. Also, the inhibition in test [7] amounted to 10.5%; in test [8], 2.4%; in test [9], 10.6%; in [10], 1.37%.
Consider `Fc1ccc(-c2nc3n(c2-c2ccncc2)CCS3)cc1`, for which the inhibition in test [1] stood at 4.61%; in [2], 2.36%; in test [3], 4.83%; in [4], 0.92%; in test [5], 3.39%; in test [6], 5.61%. For the same compound, the inhibition was 14.5% in test [7], 2.5% in test [8], 1.57% in [9] and 1.65% in [10].
In the case of `O=C1Nc2ccc(I)cc2C1=Cc1cc(Br)c(O)c(Br)c1`, the inhibition in test [1] was 4.94%; in test [2] it was 1.45%; in [3], 3.44%; in test [4], 2.85%; in test [5] it was -1.18%; in test [6] it was -1.9%. For the same compound, the inhibition in test [7] came out at 2.8%; in [8], 2.43%; in test [9], 3.74%; in test [10] it was 0.08%.
Consider `CN(C)CCOc1ccc(-c2cc(-c3ccc4c(c3)CCC4=NO)c(-c3ccncc3)o2)cc1`, for which the inhibition is -1.46% in test [1]; 0.26% in test [2]; 1.8% in [3]; 4.94% in [4]; 7.65% in [5]; -0.5% in test [6]. Besides, the inhibition in test [7] is 7.4%; in [8], -0.03%; in [9], 4.41%; in test [10], -1.42%.
On to `O=C(NCC1CC1)c1ccc(-c2cccc(C(=O)NC3CC3)c2)cc1`, for which the inhibition in [1] was -3.57%; in test [2], 4.92%; in test [3] it was 7.61%; in test [4] it was 1.39%; in [5] it was 0.85%; in [6] it was 2.42%. Moreover, the inhibition in [7] was -2.6%; in [8] it was -0.16%; in test [9], -2.26%; in [10], 0.88%.
Turning to `CCS(=O)(=O)c1ccc(OC)c(Nc2ncc(-c3cccc(-c4ccccc4F)c3)o2)c1`, the inhibition is 4.82% in [1]; 4.99% in test [2]; 30.8% in test [3]; 4.07% in test [4]; 23.3% in [5]; 14.1% in test [6]. The inhibition in test [7] was 62.1%; in test [8], 4.78%; in test [9] it was 24.4%; in [10], -1.94%.
Regarding `NC(=O)c1cc(-c2ccc(F)cc2)cc(-c2ccncc2)c1N`, the inhibition in test [1] is 5.4%; in [2], 1.42%; in test [3] it was 2.13%; in [4] it was -0.24%; in [5] it was 5.03%; in [6] it was 5.96%. Besides, the inhibition in test [7] amounted to 7.27%; in test [8], 4.19%; in test [9] it was 7.37%; in test [10], 1.23%.
As for `COc1cc(C)c(N(C)C(=O)CN(C)C)cc1Nc1nc(Nc2cccc(F)c2C(N)=O)c2cc[nH]c2n1`, the inhibition in test [1] is -1.53%; in test [2] it was 0.29%; in [3], 0.56%; in test [4] it was -4.88%; in [5] it was -1.47%; in [6], -1.11%. Further, the inhibition in test [7] is 1.56%; in [8], 1.84%; in [9], -2.41%; in [10], 0.93%.
In the case of `COc1cc2ncn(-c3cc(OCc4ccccc4C(F)(F)F)c(C(C)=O)s3)c2cc1OC`, the inhibition is 3.13% in test [1]; 3.54% in test [2]; 5.22% in test [3]; -0.8% in test [4]; 1.81% in test [5]; -2.47% in [6]. Further, the inhibition came to 3.36% in test [7], 1.73% in [8], 0.09% in test [9] and 2.46% in [10].
For `COc1cc2ncn(-c3cc(OCc4cccs4)c(C(N)=O)s3)c2cc1OC`, the inhibition in [1] is 9.5%; in test [2], 3.95%; in test [3], 4.63%; in [4], -1.17%; in [5] it was 1.76%; in [6], 4.34%. Besides, the inhibition worked out at 18.5% in [7], 2.87% in test [8], 7.86% in [9] and 1.54% in test [10].
`O=C(Nc1n[nH]c2cc(-c3cc(F)ccc3F)ccc12)C1CC1`: the inhibition in test [1] is 2.29%; in test [2], 2.61%; in test [3], 4.77%; in [4], 1.18%; in test [5] it was 2.02%; in [6], 1.19%. For the same compound, the inhibition is 3.64% in test [7], 2.35% in [8], -0.56% in test [9] and 0.87% in [10].
Regarding `COc1cc(Nc2ncc(-c3ccccc3)o2)cc(OC)c1OC`, the inhibition in test [1] was -0.86%; in test [2], 0.74%; in test [3], 8.58%; in test [4], 6.02%; in test [5], 13.8%; in test [6], -1.09%. The inhibition in [7] was -0.27%; in test [8] it was 0.27%; in [9], 0.17%; in test [10], 0.05%.
`O=C1NC(=O)C(c2cccc(Cl)c2)=C1Nc1ccc(Cl)c(C(=O)O)c1`: the inhibition in test [1] stood at 1.91%; in [2] it was 3.06%; in test [3], 4.88%; in test [4], 1.44%; in [5] it was 2.17%; in test [6], 1.51%. For the same compound, the inhibition in [7] was found to be 5.24%; in [8] it was 1.41%; in test [9], 2.94%; in [10], 1%.
With `COC(=O)Nc1nc2ccc(Sc3ccc(NC(=O)Nc4cc(C(F)(F)F)ccc4F)cc3)cc2[nH]1`, the inhibition in test [1] was 7.52%; in test [2], 56.3%; in test [3] it was 83.5%; in [4], -0.94%; in [5] it was 2.67%; in test [6] it was -0.44%. Moreover, the inhibition in test [7] was 2.71%; in test [8] it was 2.04%; in test [9] it was 0.54%; in [10] it was 0.63%.
`CCc1nccc2c1nc(-c1nonc1N)n2CC`: the inhibition in [1] was -3.01%; in [2], 1.17%; in [3] it was 2.38%; in test [4] it was 6.7%; in [5], 7.54%; in test [6], 0.22%. Besides, the inhibition in [7] is -2.09%; in test [8] it was -1.13%; in test [9], -0.05%; in [10], -1.16%.
